The list is not random: actives were taken first. Their share in the collection is about 7.5%.
SMN2 splice up: qHTS Assay for Enhancers of SMN2 Splice Variant Expression; HEK293 SMN2-luciferase splicing reporter, luminescence, 30-36 h; Potency, µM (top dose mostly 46.1 µM), inactives show at the top dose activity change, positive = activation, actives largely listed as activators; 2.8% of 210,000 active; AID 1458, 2008; also: % of control where 0% means no effect; nearly all actives have a fitted effect of over 55% in size
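qHTS luciferase splicing reporter: luminescence rises when SMN2 exon 7 is included in transfected HEK293 cells. Compound exposure lasted 30-36 h at 37C, with 4.5 mM final sodium butyrate as control, followed by a ONE-Glo read.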
KinaseGlo FLuc: Counterscreen for Luciferase (Kinase-Glo TM) Inhibition. Luciferin 4-monooxygenase (Photuris pensylvanica), Q27757. Kinase-Glo luciferase, ATP luminescence, 8 min. Potency, µM (titrated, usually from 38.3 µM), inactives show top-dose activity change, negative = inhibition, most hits filed as inhibitors. 0.28% of 200,000 active; also: % is scaled to controls: 0 for no effect and ±100 for the full control effect; nearly all actives have a fitted effect of over 60% in size
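Substrate mix (final 50 mM imidazole pH 7.2, 50 mM KCl, 7 mM MgCl2, 10 uM ATP, 0.01% Tween 20, 0.05% BSA) plus pin-tool compound, then Kinase-Glo detection mix; 8 min ambient, luminescence read.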
Rab9 prom act: qHTS Assay for Rab9 Promoter Activators; Huh7 Rab9 promoter-luciferase reporter, luminescence, 24 h; 2.8% of 320,000 active; Potency, µM (top dose mostly 9.22 µM), for the others: at the highest dose activation, negative = inhibition, hits mostly activators; AID 485297, 2010; also: % of control where 0% means no effect; nearly all actives have a fitted effect of over 60% in size
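Using Huh7 cells stably transfected with Rab9 promoter–luciferase, compounds were incubated 24 h at 37 °C, 5% CO2; luciferase luminescence was read 10 min after reagent addition.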
FLuc counter: qHTS profiling assay for firefly luciferase inhibitor/activator using purifed enzyme and Km concentrations of substrates (counterscreen for miR-21 project) | Luciferin 4-monooxygenase (Photinus pyralis), P08659 | purified FLuc, Km substrates, luminescence inhibition | Potency, µM (doses to about 57.5 µM), without a hit: at the highest dose activity change, negative = inhibition, most hits filed as inhibitors | 6.9% of 360,000 active | AID 588342, 2011;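 also: plate controls were vehicle for no effect and reference inhibitor for full effect; nearly all actives have a fitted effect of over 55% in size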
Target sequence (P08659 whole entry, looked up): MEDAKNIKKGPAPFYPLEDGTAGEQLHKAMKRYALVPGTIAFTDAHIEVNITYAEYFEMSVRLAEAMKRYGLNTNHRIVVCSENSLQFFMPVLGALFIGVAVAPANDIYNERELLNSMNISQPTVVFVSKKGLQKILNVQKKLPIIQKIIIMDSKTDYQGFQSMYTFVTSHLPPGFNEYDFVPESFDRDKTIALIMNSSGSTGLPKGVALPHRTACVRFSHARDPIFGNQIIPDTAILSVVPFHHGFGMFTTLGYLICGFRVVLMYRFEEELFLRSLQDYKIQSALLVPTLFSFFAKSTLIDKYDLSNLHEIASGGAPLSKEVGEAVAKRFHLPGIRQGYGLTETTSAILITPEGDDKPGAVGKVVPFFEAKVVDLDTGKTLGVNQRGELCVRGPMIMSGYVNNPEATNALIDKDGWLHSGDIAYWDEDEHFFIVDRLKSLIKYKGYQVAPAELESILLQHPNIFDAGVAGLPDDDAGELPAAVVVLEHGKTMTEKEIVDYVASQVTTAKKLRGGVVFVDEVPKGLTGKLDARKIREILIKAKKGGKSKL
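Purified P. pyralis luciferase, 10 nM final, with Km-level 10 uM D-luciferin and 10 uM ATP in 50 mM Tris acetate pH 7.5, 10 mM Mg acetate, 0.01% Tween-20, 0.05% BSA; 6-point qHTS titration about 60 µM downward; luminescence read.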
ELG1 genotox: qHTS screen for small molecules that induce genotoxicity in human embryonic kidney (HEK293T) cells expressing luciferase-tagged ELG1 | HEK293T ELG1-luciferase reporter, luminescence, 16 h | Potency, µM (top dose mostly 46 µM), for the others: at the top dose activity change, positive = activation, usual class: activators | 1.3% of 330,000 active | AID 504466, 2011; also: % of control where 0% means no effect; nearly all actives have a fitted effect of over 60% in size
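HEK293T cells expressing luciferase-tagged ELG1 were exposed to compound or DMSO vehicle for 16 hr at 37 °C and 5% CO2. Luciferase activity was then measured with ONE-Glo after 30 min at room temperature.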
NPC1 prom act: qHTS Assay for NPC1 Promoter Activators; Huh7 NPC1 promoter luciferase reporter, 24 h; 2.4% of 320,000 active; Potency, µM (titrated, usually from 9.22 µM), for the others: at the top dose activation, usual class: activators; also: % of control where 0% means no effect; nearly all actives have a fitted effect of over 60% in size
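Readout is luciferase luminescence, reflecting NPC1 promoter activation in stably transfected Huh7 cells after 24 h compound exposure at 37 °C in reduced-serum medium with 10% FBS.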
Starred values were filed as active, the others as inactive; ? = inconclusive; . = no result given; [ ] = dose if it differs, or a comment. Calls follow the shape of the dose curve; as a rule, active = well fitted curve in the direction sought with a large enough effect; inconclusive = small, poorly fitted or top-dose-only effect, or another doubt; inactive = no such curve, though single readings can be large; an effect the other way counts as inactive or inconclusive. Potency is read from the fitted curve at half-maximal effect.

SMILES	SMN2 splice up	KinaseGlo FLuc	Rab9 prom act	FLuc counter	ELG1 genotox	NPC1 prom act
COc1ccccc1N1CCN(c2ncnc3c2oc2ccccc23)CC1	.	.	-20%	27µM*	?	-24%
O=C(N/N=C/c1ccc([N+](=O)[O-])o1)c1cn(-c2ccccc2)nc1-c1ccc(Cl)cc1	-9%	0%	3%	2%	7%	-7%
Cc1cc(N2CCN(C)CC2)nc2ccc(NC(=O)Nc3cccc(Cl)c3)cc12	.	.	.	13µM*	.	.
C=C[C@@H](C1=CC(=O)C(OC)=C(OC)C1=O)c1ccccc1	0%	3%	.	.	.	.
CC(C)(C)NC(=O)CCCSc1nc2ccccc2s1	?	-1%	1.8µM*	15µM*	?	?
O=C(Cn1ncc2c([nH]c3ccccc32)c1=O)Nc1cccc(C(F)(F)F)c1	.	.	.	0%	.	.
Cc1nnc(CN(C)C(=O)c2cc(COc3ccc(C)c(C)c3)on2)o1	.	.	17%	?	9%	11%
CC(C)(C)OC(=O)C[C@H]1C/C=C\C[C@@H](CC(=O)N[C@H](CO)Cc2ccccc2)C(=O)N2CCC[C@H]2COC1=O	.	.	.	.	-1%	.
CCN1CCN(C(c2ccccc2)c2sc3nc(-c4ccco4)nn3c2O)CC1 (stereo not given)	.	.	.	3%	.	.
COCCn1c(C)cc(/C=C2/SC(=O)N(CC(=O)N3CCCC3)C2=O)c1C	.	.	16%	19µM*	17%	2%
CN(C)c1ccc(C#Cc2ccc3cc(CCCO)oc(=O)c3c2)cc1	.	.	1%	1.7µM*	?	2.8µM*
O=C(NCc1ccc2c(c1)OCO2)c1ccc(NC(=O)C2CCCO2)cc1 (stereo not given)	19%	0%	-5%	-4%	1%	-3%
Cc1nnc(SCc2ccc(C(=O)O)cc2)s1	-8%	-1%	18%	2%	-1%	-1%
COc1ccc(C(=O)Nc2ccc([N+](=O)[O-])cn2)c(OC)c1	.	.	0.45µM*	0.3µM*	1.2µM*	1.1µM*
COC(=O)Cn1c(C)nc2c(sc3nc(C)cc(C)c32)c1=O	11µM*	0%	?	12µM*	16µM*	?
Cc1cccc(C(=O)Nc2sc3c(c2C#N)CCCCC3)c1	2µM*	-8%	1.3µM*	0.95µM*	?	0.5µM*
O=S(=O)(Nc1cccc(-c2ccc(N3CCCCCC3)nn2)c1)c1ccccc1	.	.	.	7.6µM*	.	.
Cc1ccc(S(=O)(=O)N(C)c2ccc(OC(=O)c3cccs3)cc2)cc1C	.	.	-1%	1%	-4%	-2%
N#C/C(=C\c1ccccc1O)C(=O)Nc1cccnc1	.	.	1.6µM*	3µM*	?	2.8µM*
Cc1cc(C(=O)Nc2cccc(C(=O)O)c2)oc1C	1.6µM*	?	?	0.54µM*	?	?
O=C(N/N=C/C1CC2CCC1C2)c1ccc2c(c1)OCO2 (stereo not given)	-3%	-6%	3%	13µM*	1%	-5%
CCOC(=O)C1=C(CC)Nc2ccccc2N=C1NC(=O)c1cc(S(=O)(=O)N2CCOCC2)ccc1C	.	.	.	.	0%	.
Cc1cnc(C(=O)OCC(=O)c2cc(C)n(C)c2C)cn1	5%	0%	4%	-15%	2%	-2%
C=CCc1ccc(OCCn2cccc2C=O)c(OC)c1	-9%	-5%	?	17µM*	15%	?
Cc1ccc(NC(=O)C2C(=O)N(C)c3ccccc32)cc1 (stereo not given)	?	-10%	25%	4.8µM*	9%	18%
SMILES	SMN2 splice up	KinaseGlo FLuc	Rab9 prom act	FLuc counter	ELG1 genotox	NPC1 prom act
Cc1cccc(NC(=O)/C(C#N)=C/c2ccccc2O)n1	.	.	4µM*	0.6µM*	16µM*	3.5µM*
COC(=O)c1sccc1NC(=O)c1ccc2c(c1)OCO2	27%	-4%	-2%	6%[2.3 µM]	3%	0%
CCOC(=O)Cc1csc(NC(=O)CN2CCCCC2)n1	.	.	0%	4%	-4%	-3%
Cc1ccc(-c2nc3sccn3c2Nc2ccccc2C)cc1	-5%	.	.	?	.	.
COC(=O)[C@@H]1[C@@H]2C[C@H]3c4[nH]c5ccccc5c4CCN3C[C@@H]2CC[C@@H]1O	-8%[9.22 µM]	-2%[7.66 µM]	.	.	.	.
NC(=O)c1c(NC(=O)c2cccnc2)sc2c1CCCC2	-1%	0%	?	?	?	?
Cc1ccc2[nH]c3c(c2c1)CCN(C)C3	.	.	-1%	-3%	-9%	1%
CC(=O)Nc1ccccc1-c1nc2ccccc2nc1OCC(=O)c1ccc(Cl)cc1	5%	3%	-3%	11%	-2%	-1%
COC(=O)Cn1ncc(N(C)Cc2ccccc2)c(Cl)c1=O	.	.	?	12µM*	?	2.5µM*
CC(=O)Oc1ccc(C(=O)Nc2ccc(C3(C#N)CCCC3)cc2)cc1	.	.	2µM*	?	5%	1.3µM*
COc1ccc(CNC(=O)C2(c3cccs3)CCOCC2)cc1	.	.	.	-2%	.	.
O=C(NNc1nc2cc3c(cc2s1)OCCO3)c1ccc(F)cc1	24%	1%	27%	?	6%	17%
Cc1cc(/C=C2/C(=O)NN(c3ccccc3)C2=O)c(C)n1-c1cccc(O)c1	-25%	-21%	3.5µM*	0.13µM*	?	1.6µM*
O=C(CC(Nc1ccc(F)cc1)C(=O)OCC(=O)c1cccs1)c1ccccc1 (stereo not given)	?	1%	4.5µM*	?	?	?
CCN(CC)S(=O)(=O)c1ccc2[nH]c(=O)cc(C(=O)Nc3ccccc3N3CCOCC3)c2c1	.	.	-2%	8%	-2%	-3%
COc1ccc(/C=N\NC(=O)c2ccc(-c3ccccc3)cc2)c(OC)c1OC	.	.	-4%	1%	6%	-1%
CCN(CC)CCCNC(=O)Cn1c(-c2cccs2)cc2cc(Cl)ccc21	.	.	.	2%	.	.
CCOc1ccc(CNC(=O)c2ccc3c(c2)c(C)c(C)n3Cc2ccccc2)cc1OC	.	.	.	4%	.	.
CCc1ccc(NC(=O)C2C3/C=C\CCCCC32)cc1 (stereo not given)	11µM*	2%	3.2µM*	?	?	4.5µM*
O=C(O)C1CCN(C(=O)COc2ccc3c4c(c(=O)oc3c2)CCCC4)CC1	.	.	-7%	-21%	2%	0%
COc1ccc(-c2ccc(SCC(=O)c3ccc(F)cc3)nn2)cc1OC	-18%	-3%	0%	13µM*	-5%	-7%
CCOC(=O)c1c(NC(=O)c2cc3nc(-c4ccc(Br)cc4)cc(C(F)(F)F)n3n2)sc(C(C)=O)c1C	.	.	.	-6%	.	.
CCOC(=O)c1cc(C(=O)Nc2sc3c(c2C#N)CCCC3)nn1C	.	.	?	4.8µM*	7%	2%
O=C(NNC(=O)c1cc(-c2ccc(Cl)cc2Cl)nc2ccccc12)Nc1ccccc1	-2%	-2%	-4%	6.7µM*	3%	-6%

Screens from PubChem.
